Shown are actives, neighbours in structure and some others; about 1.5% of the full set was active somewhere.
MazEF act – MazEF (E. coli) toxin RNase activation | P0AE70 | FAM/BHQ RNA-DNA oligo cleavage fluorescence, 5 h | activation, % at 20 µM | 350,000 compounds, 0.32% hits | AID 504720; in the data active = activation above about 50%
Target sequence (P0AE70 whole entry, looked up): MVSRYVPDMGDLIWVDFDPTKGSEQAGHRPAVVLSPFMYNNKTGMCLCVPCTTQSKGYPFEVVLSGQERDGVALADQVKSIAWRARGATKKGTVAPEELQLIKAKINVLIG
PrP 5UTR inh – suppresses PrP 5' UTR mRNA reporter expression; cell-based PrP 5' UTR mRNA reporter, plate reader; inhibition, % (no concentration beside the values); 340,000 compounds, 0.35% hits; AID 488862; in the data active = inhibition above about 52%; note: 0 = median of the neutral control wells
SARS 3CLpro inh – SARS-CoV 3CLpro protease inhibition | recombinant SARS-CoV 3CLpro, quenched FRET peptide cleavage | inhibition, % at 6 µM | 290,000 compounds, 0.14% hits | AID 1706; in the data active = inhibition above about 12%
DUSP3 inh – blocks human VHR1 dual specificity phosphatase | P51452 | recombinant VHR phosphatase, pNPP absorbance | inhibition, % at 13.3 µM | 290,000 compounds, 0.52% hits | AID 1654; in the data active = inhibition above about 50%
Target sequence (P51452 whole entry, looked up): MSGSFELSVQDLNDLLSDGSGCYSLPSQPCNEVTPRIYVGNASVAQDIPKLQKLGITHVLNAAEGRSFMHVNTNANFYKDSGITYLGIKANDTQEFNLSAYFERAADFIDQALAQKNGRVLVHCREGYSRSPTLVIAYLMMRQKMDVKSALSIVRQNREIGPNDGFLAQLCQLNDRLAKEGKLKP
PrPC surface inh – cell surface PrPC inhibition, primary TR-FRET screen; P04156; TR-FRET read-out; inhibition, % at 13.8 µM; 370,000 compounds, 0.43% hits; in the data active = inhibition above about 24%; note: 0% = median of the test wells and 100% = reference compound wells
Mtb hypoxia rep – inhibitors of hypoxia-regulated fluorescent reporter in Mycobacterium tuberculosis. 300,000 compounds, 0.1% hits. fluorescence inhibition, % (test concentration not listed). M. tuberculosis hypoxia-regulated fluorescent reporter, fluorescence; in the data active = fluorescence inhibition mostly above about 23%, no sharp cut-off; inactive = mostly below about 17%
PrP 5UTR single – prion 5' UTR mRNA inhibition, cherry-pick retest; shares compounds with PrP 5UTR inh; cell-based prion protein 5' UTR reporter, plate reader; inhibition, % at 2.5 µM; 1,100 compounds, 48% hits; AID 504592; in the data active = inhibition above about 54%; inconclusive = no clear call, values can overlap the other calls
* hit, by the source's call; ? = inconclusive; nt = no result given.

SMILES	MazEF act	PrP 5UTR inh	SARS 3CLpro inh	DUSP3 inh	PrPC surface inh	Mtb hypoxia rep	PrP 5UTR single
CCOc1ccc(C(=O)NC(=S)Nc2cccc(S(=O)(=O)NC3=NCCC3)c2)cc1	7.4	54.3*	-2.7	17.8	7.8	-0.5	?
Cc1ccc(C=NN2CCN(Cc3ccccc3)CC2)cc1	nt	nt	nt	nt	nt	-14.9	nt
O=C(Nc1ccc(-c2nc3ccccc3s2)cc1)C1=COCCO1	-4.5	73.1*	3.3	2.9	-5.8	7.6	65.6*
Cc1ccc(C(=O)N2CCN(Cc3ccccc3)CC2)o1	-10.1	4.9	0.6	7.7	3.8	nt	nt
CC(C)(C)c1ccc(C(=O)O/N=C(\N)c2ccccn2)cc1	3.7	77.2*	-3.5	19.6	-2.7	nt	74.6*
Cc1ccc(C=NNc2cc(C)nc(N3CCOCC3)n2)cc1	nt	nt	nt	nt	nt	16.9	nt
CCOC(=O)C(C)Oc1cccc2c(=O)n(CC(=O)NCc3ccccc3)ccc12 (stereo unspecified)	0.4	75.4*	4.2	10.0	10.2	18.1	88.0*
COc1ccccc1CN1C2CCCC1CC(NC(=O)C=Cc1ccccc1)C2 (stereo unspecified)	nt	nt	nt	nt	nt	-3.6	nt
CC(C(=O)Nc1ccc2ccccc2c1)C1C[C@]1(C)C(NC(=O)c1cnccn1)c1ccccc1 (stereo partly specified)	nt	nt	nt	nt	nt	12.3	nt
COC(=O)C1=C(C(=O)OC)SC2(S1)C(C(=O)OC)=C(C(=O)OC)Sc1c2ssc1=O	-25.2	74.8*	nt	nt	-24.4	nt	71.6*
CCN1CCCC1CNC(=O)c1cn(CC)c2ccc(S(=O)(=O)N3CCCCCC3)cc2c1=O (stereo unspecified)	nt	nt	1.9	-7.3	nt	2.6	nt
CCOC(=O)C(C)Oc1cccc2c(=O)n(CC(=O)NCc3ccc(F)cc3)ccc12 (stereo unspecified)	5.0	79.4*	-3.4	2.5	-2.0	12.5	90.8*
Cc1cc([N+](=O)[O-])c2ccccc2[n+]1[O-]	0.9	87.4*	-0.5	3.8	nt	nt	97.7*
CCN(N=Cc1ccccc1)c1cc(=O)n(C)c(=O)[nH]1	nt	nt	nt	nt	nt	-1.8	nt
COc1cccc(NC(=O)c2ccc(NS(=O)(=O)c3cccs3)cc2)c1	2.7	2.3	nt	nt	1.0	0.5	nt
CC[C@@H](C)[C@H](C(CC(=O)N1CCCC1[C@@H](OC)[C@H](C)C(=O)N[C@H](Cc1ccccc1)c1nccs1)OC)N(C)C(=O)[C@H](NC(=O)[C@@H](C(C)C)N(C)C)C(C)C (stereo partly specified)	-1.5	56.2*	nt	nt	1.5	nt	91.6*
COc1ccc(-c2c(C)nc3c(-c4ccc(F)cc4)cnn3c2N)cc1	-0.7	-53.6	0.7	5.8	-1.9	12.7	nt
COc1ccc2cc3c(N)nn(C(=O)c4ccccc4Cl)c3nc2c1	11.4	57.6*	1.6	6.2	-12.7	-8.3	47.0
Cc1cccc(C(=O)O/N=C(\N)c2ccccn2)c1	1.4	56.0*	-10.4	25.5	-0.4	-7.0	75.0*
CCN1C(C)=C(C)S/C1=C1\SC(=S)N(NC(C)=O)C1=O	-9.6	-14.6	-6.7	8.5	-0.4	7.6	nt
ClCCCc1cn(C[C@H]2CC[C@@H]([C@@H]3CC[C@H](Cn4cc(CCCCl)nn4)O3)O2)nn1	6.6	68.3*	-4.0	24.4	-2.1	nt	-12.7
Cc1c(N(C)C(=O)c2ccco2)c(=O)n(-c2ccccc2)n1C	-0.2	-13.0	-4.9	-8.6	1.2	5.1	nt
NC(=S)NN=Cc1ccc(-c2cc(Cl)c(Cl)cc2Cl)o1	nt	nt	nt	nt	nt	21.1	nt
NC(=O)C1CC2(CC(c3cccc(NC(=O)C4CCC(=O)N4)c3)=NO2)CN1C(=O)CC(c1ccccc1)c1ccccc1 (stereo unspecified)	nt	nt	nt	nt	nt	-11.6	nt
CCOc1ccc(/C=C2\SC(=S)N(CCC(=O)O)C2=O)cc1	-4.3	68.4*	-0.2	25.0	0.6	2.1	71.2*
SMILES	MazEF act	PrP 5UTR inh	SARS 3CLpro inh	DUSP3 inh	PrPC surface inh	Mtb hypoxia rep	PrP 5UTR single
CCN(CC)C(=S)Nc1ccc(OC)cc1	-3.4	55.5*	0.3	-1.2	-2.3	nt	-14.8
Cc1ccccc1N(C(=O)Cn1nnc2ccccc21)C(C(=O)NCc1ccco1)c1ccncc1 (stereo unspecified)	5.9	-15.1	0.3	25.6	-2.2	nt	nt
COC(=O)C1=C(c2cc3ccccc3s2)CC2CCC1N2C(=O)NC1CC1 (stereo unspecified)	nt	nt	nt	nt	nt	6.7	nt
COc1ccc(Oc2nccc(-c3ccc(F)cc3)c2C#N)cc1	0.7	76.4*	5.6	16.4	2.6	nt	-47.2
N#Cc1c(-c2ccccc2)nc(SCC(=O)Nc2ccccc2F)[nH]c1=O	-5.3	-6.5	2.3	-14.3	15.2	-0.3	nt
CCCCCCCCCCCCCCCCCCNc1ccn(C2OC(COP(=O)(O)OCC3OC(n4cc(F)c(=O)[nH]c4=O)CC3O)C(O)C2O)c(=O)n1 (stereo unspecified)	-20.8	62.9*	nt	nt	2.6	nt	7.5
Cn1cccc1CC(=O)NN=Cc1ccc([N+](=O)[O-])cc1	nt	nt	nt	nt	nt	1.2	nt
Cc1ccc(CSC2=NCCN2S(=O)(=O)c2ccc(C)cc2)cc1	-5.1	nt	nt	nt	11.9	nt	nt
CNCC(=O)O	7.6	92.5*	nt	nt	7.4	nt	8.1
CCc1ccccc1NC(=O)CSc1nc2ccccc2nc1N1CCOCC1	-3.2	58.1*	-4.8	-18.2	5.8	6.0	-7.9
Cc1cccc(NC(=O)c2nc[nH]c2C(=O)NC(C)C(=O)OC(C)(C)C)c1 (stereo unspecified)	nt	nt	nt	nt	nt	-1.5	nt
Cc1ccc(OCCC(=O)OCC(=O)c2c(N)n(CC(C)C)c(=O)n(C)c2=O)cc1	0.9	89.5*	nt	nt	-3.2	8.3	1.5
Cc1ccc(C(=O)O/N=C(\N)c2ccccn2)cc1C	-2.7	87.0*	8.6	12.7	3.2	14.4	77.3*
O=C(c1ccc(Cl)cc1Cl)N1CCC(c2nc3c(nnn3Cc3ccco3)c(=O)[nH]2)CC1	-2.7	-7.6	1.0	27.7	1.2	4.6	nt
O=[N+]([O-])c1ccc2c(c1)ncn2-c1ccccc1	3.8	-43.7	-2.4	-11.3	-14.3	5.8	nt
O=C(NC1CCCCC1)c1csnn1	4.8	84.5*	nt	nt	-10.1	nt	-0.6
O=C(Nc1nc2cc3c(cc2s1)OCO3)C1=COCCO1	9.5	69.8*	-9.8	0.2	-3.6	-5.1	64.1*
O=C(/C=C/c1ccccc1)Nc1cccc(C(=O)O)c1	-0.8	79.8*	3.0	25.1	0.3	4.3	81.7*
COc1cc(C2C(C#N)=C(N)Oc3cc(N)ccc32)cc(OC)c1OC (stereo unspecified)	8.2	67.4*	2.4	8.7	-9.0	nt	88.0*
Cc1ccc2oc(/N=C(\N)NC(=O)C(C)(C)C)nc2c1	-1.7	90.5*	2.1	13.1	1.7	nt	84.9*
O=c1c2c(-c3ccccc3)csc2ncn1N=Cc1cccc([N+](=O)[O-])c1O	nt	nt	nt	nt	nt	11.9	nt
